Assay results as given in the supplement of paper PMC8975748.
Where a name gives a salt, the structure may show the parent alone.

The compounds below were run on Saccharomyces cerevisiae BY4741 SeMeCo community (assay: z-score of subpopulation abundance vs DMSO median, subpopulation auxotrophic for HU; higher = larger share of this subpopulation than in DMSO controls). Settings: 10 µM; 24 h; SM minimal medium; subpopulation (auxotrophy): HU.
Description: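 Fluorescent four-plasmid SeMeCo (self-establishing metabolically cooperating S. cerevisiae BY4741 community; plasmids pH-mRuby2, pL-mWasabi, pU-eCFP, pM-TagRFP657) was grown 24 h in minimal SM medium with each Selleck FDA-approved drug at 10 µM in 384-well plates. Cells were fixed and imaged by high-content confocal microscopy. For each auxotrophic subpopulation (and the prototroph), a z-score gives the deviation from the DMSO vehicle-control population median.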

SMILES	z-score of subpopulation abundance
C=C1CCN([C@H](C)[C@](O)(Cn2cncn2)c2ccc(F)cc2F)CC1 [Efinaconazole]	2.02
NC(=O)c1cn(Cc2c(F)cccc2F)nn1 [Rufinamide]	-0.24
O=C1c2c(O)ccc(O)c2C(=O)c2c(NCCNCCO)ccc(NCCNCCO)c21 [Mitoxantrone 2HCl]	26.5
Clc1ccc(C(Cn2ccnc2)OCc2c(Cl)cccc2Cl)c(Cl)c1 (stereo not given) [Isoconazole nitrate]	11.7
Cc1cc(O)cc(C)c1Cl [Chloroxylenol]	1.05
CCn1cc(C(=O)O)c(=O)c2ccc(C)nc21 [Nalidixic acid]	-0.52
O=c1[nH]c(=O)n([C@H]2C[C@H](O)[C@@H](CO)O2)cc1/C=C/Br [Brivudine]	-0.94
CCCCc1oc2ccccc2c1C(=O)c1cc(I)c(OCCN(CC)CC)c(I)c1 [Amiodarone HCl]	4.02
C#C[C@]1(O)CC[C@H]2[C@@H]3CCC4=Cc5oncc5C[C@]4(C)[C@H]3CC[C@@]21C [Danazol]	0.32
C#C[C@]1(O)CC[C@H]2[C@@H]3CCC4=CC(=O)CC[C@@H]4[C@H]3C(=C)C[C@@]21CC [Etonogestrel]	0.83
CCN(CC)CCOCCOC(=O)C1(c2ccccc2)CCCC1 [Pentoxyverine Citrate]	-0.94
CCCCOc1ccc(C(=O)CCN2CCCCC2)cc1 [Dyclonine HCl]	0.17
O=C1[C@H]2CCCC[C@H]2C(=O)N1CCCCN1CCN(c2nsc3ccccc23)CC1 [Perospirone hydrochloride]	0.13
O=C1Nc2ccccc2C1=O [Isatin]	0.91
O=C1CN2Cc3c(ccc(Cl)c3Cl)N=C2N1 [Anagrelide HCl]	0.3
CC(C)[C@H](N)C(=O)OCC(CO)OCn1cnc2c(=O)[nH]c(N)nc21 (stereo not given in full) [Valganciclovir HCl]	-0.15
CN1CCN(c2cc3c(cc2F)c(=O)c(C(=O)O)cn3-c2ccc(F)cc2)CC1 [Difloxacin hydrochloride]	-0.87
Cc1ccc(Sc2ccccc2N2CCNCC2)c(C)c1	-0.76
CCOc1ccc2nc3cc(N)ccc3c(N)c2c1 [Ethacridine lactate monohydrate]	-8.09
CCN1CCC[C@H]1CNC(=O)c1cc(S(N)(=O)=O)ccc1OC [Levosulpiride]	-0.27

SMILES	z-score of subpopulation abundance
COc1cccc2c1C(=O)c1c(O)c3c(c(O)c1C2=O)CC(O)(C(=O)CO)CC3OC1CC(N)C(O)C(C)O1 (stereo not given) [Doxorubicin (Adriamycin) HCl]	8.36
CC(=O)O[C@H]1C[C@@H]2CC[C@@H]3[C@H](CC[C@@]4(C)[C@H]3C[C@H]([N+]3(C)CCCCC3)[C@@H]4OC(C)=O)[C@@]2(C)C[C@@H]1N1CCCCC1 [Vecuronium Bromide]	-0.65
CCCCNc1ccc(C(=O)OCCN(C)C)cc1 [Tetracaine HCl]	0.08
Nc1ccc(S(=O)(=O)Nc2nccs2)cc1 [Sulfathiazole]	-0.39
C=CC[N+]1([C@H]2C[C@H]3[C@@H]4CC[C@H]5C[C@H](O)[C@@H](N6CCOCC6)C[C@]5(C)[C@H]4CC[C@]3(C)[C@H]2OC(C)=O)CCCC1 [Rocuronium Bromide]	-0.39
Cc1onc(-c2ccccc2)c1-c1ccc(S(N)(=O)=O)cc1 [Valdecoxib]	-0.23
Nc1ccc(S(N)(=O)=O)cc1 [Sulfanilamide]	-1.15
C#C[C@]1(O)CC[C@H]2[C@@H]3CCC4=CCCC[C@@H]4[C@H]3C(=C)C[C@@]21CC [Desogestrel]	-0.11
NC(=N\CCCCCC/N=C(N)/N=C(\N)Nc1ccc(Cl)cc1)/N=C(\N)Nc1ccc(Cl)cc1 [Chlorhexidine diacetate]	-0.08
COc1cc(NS(=O)(=O)c2ccc(N)cc2)nc(OC)n1 [SulfadiMethoxine sodium]	0.29
CCN[C@@H]1C[C@H](N)[C@@H](O[C@H]2OC(CN)=CC[C@H]2N)[C@H](O)[C@H]1O[C@H]1OC[C@](C)(O)[C@H](NC)[C@H]1O [Netilmicin Sulfate]	0.01
CCOC(=O)C1=C(COCCN)NC(C)=C(C(=O)OC)[C@@H]1c1ccccc1Cl [Levamlodipine]	-6.75
CO[C@@]1(NC(=O)Cc2cccs2)C(=O)N2C(C(=O)O)=C(COC(N)=O)CS[C@@H]21 [Cefoxitin sodium]	-0.94
CNCCC(Oc1ccc(C(F)(F)F)cc1)c1ccccc1 (stereo not given) [Fluoxetine HCl]	-0.26
OC(Cn1cncn1)(Cn1cncn1)c1ccc(F)cc1F [Fluconazole]	-1.49
CCCNC(C)C(=O)Nc1ccccc1C (stereo not given) [Prilocaine]	0.57
O=c1ccc2ccc(OCCCCN3CCN(c4cccc5sccc45)CC3)cc2[nH]1 [Brexpiprazole]	1.54
CC(=O)N1CCN(c2ccc(OCC3COC(Cn4ccnc4)(c4ccc(Cl)cc4Cl)O3)cc2)CC1 (stereo not given) [Ketoconazole]	-0.29
COc1ccc(C2CNC(=O)C2)cc1OC1CCCC1 (stereo not given) [Rolipram]	-0.85
Nc1nc2[nH]cc(CCc3ccc(C(=O)N[C@@H](CCC(=O)O)C(=O)O)cc3)c2c(=O)[nH]1 [Pemetrexed]	2.15
